Source: PubChem BioAssay (National Center for Advancing Translational Sciences (NCATS))
Cruzain Triton: cruzain (T. cruzi) inhibition with detergent; P25779; purified cruzain, Z-FR-AMC fluorescence, 0.01% Triton; Potency, µM, without a hit: max response, negative = inhibition, hits mostly inhibitors; hit rate 0.43% among 200,000; AID 1478;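 further: plate controls were neutral wells for no effect and buffer without enzyme for full effect; nearly all actives have a fitted effect of over 40% in size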
Target sequence (P25779 123-467 limits assumed): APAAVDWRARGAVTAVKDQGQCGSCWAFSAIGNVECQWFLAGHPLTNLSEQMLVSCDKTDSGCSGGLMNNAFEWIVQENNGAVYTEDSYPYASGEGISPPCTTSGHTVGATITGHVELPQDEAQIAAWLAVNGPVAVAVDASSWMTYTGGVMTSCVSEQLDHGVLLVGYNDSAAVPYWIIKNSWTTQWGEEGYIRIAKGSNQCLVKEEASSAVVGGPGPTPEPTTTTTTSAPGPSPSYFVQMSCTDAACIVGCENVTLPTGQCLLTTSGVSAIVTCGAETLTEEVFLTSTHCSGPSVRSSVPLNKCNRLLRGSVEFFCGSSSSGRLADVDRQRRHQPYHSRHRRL
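Cruzain (1.5 nM) preincubated 15 min at RT with compound in 100 mM sodium acetate pH 5.5, 5 mM DTT, 0.01% Triton X-100. Reaction started with 2 uM Z-FR-AMC; AMC fluorescence (ex 360/em 450 nm) change over 60 s gave rate.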
Cruzain inh noDet: blocks cruzain activity in detergent-free assay | Potency, µM, inactives show max response, negative = inhibition, usual class: inhibitors | purified cruzain, Z-FR-AMC fluorescence, no detergent | hit rate 2.3% among 200,000;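 further: plate controls were enzyme without inhibitor for no effect and buffer without enzyme for full effect; nearly all actives have a fitted effect of over 40% in size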
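Purified cruzain at 1.5 nM, pre-incubated 15 min with compound at room temperature in 100 mM sodium acetate pH 5.5, 5 mM DTT, 0.00005% Triton X-100. Reaction started with 2 uM Z-FR-AMC; AMC fluorescence increase over 60 s gives rate.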
* marks the source's active call; other numbers are inactive results; ? = inconclusive. A selection: hits, their analogues and other compounds. The true share with any hit is near 2.5%. The call rests on the fitted dose curve; in most records, active means well fitted curve in the direction sought with a large enough effect; inconclusive means small, poorly fitted or top-dose-only effect, or another doubt; inactive means no such curve, though single readings can be large; an effect the other way counts as inactive or inconclusive. Potency means the concentration at half of the fitted maximal effect.

SMILES	Cruzain Triton	Cruzain inh noDet
Cc1nc(C(=O)Nc2ccc(Cl)cc2Cl)nn1-c1cc(OC(C)C)c(Cl)cc1Cl	-1%	25µM*
OCCOCCN1CCN([C@@H](c2ccccc2)c2ccc(Cl)cc2)CC1	1%	0%
COc1cc(NC(=O)COC(=O)CNC(=O)c2cc(C)cc(C)c2)c(C)cc1[N+](=O)[O-]	?	-20%
CC(C)n1cc(/C=N/NC(=O)COc2cccc3cccnc23)c2ccccc21	-5%	?
CCn1c(=O)c(C(=O)Nc2ccccc2S(N)(=O)=O)c(O)c2ccccc21	-4%	?
Cc1ccccc1OCCCCn1c(CCNC(=O)C(C)(C)C)nc2ccccc21	-7%	?
CCc1cccc(C)c1NC(=O)Cn1cc2c(n1)CCCC2	-2%	-8%
CCCn1c(-c2ccc(F)cc2)nc2c(NCCN(CC)CC)nc(C)nc21	0%	-7%
Cc1onc(-c2c(F)cccc2Cl)c1C(=O)OCC(=O)NC(c1ccccc1)c1ccccc1	-4%	32µM*
CCOc1ccc(C(=O)/C=C/c2cn(CC(O)CN3CCc4ccccc43)c3ccccc23)cc1 (stereo unspecified)	-3%	6.3µM*
N=C(N)SCc1nc(-c2ccc(Cl)cc2)no1	0%	-2%
COc1ccc(-n2nc(C(=O)NCc3ccc(F)cc3)c3c4ccccc4n(C)c3c2=O)cc1	-1%	-6%
CCc1ccccc1NC(=O)Cn1c(=O)n(CC(=O)NCCc2ccccc2)c(=O)c2ccccc21	-3%	-8%
O=C(N/N=C/c1ccncc1)c1cccc(NC(=O)c2ccc(Cl)cc2)c1	28µM*	-13%
C/C(=N\Nc1nc(-c2cc(C)ccc2C)cs1)c1cc2c(ccc3ccccc32)oc1=O	-8%	7.9µM*
Cn1cccc1CC(=O)NNC(=S)Nc1ccc(Cl)cc1Cl	1%	3%
COc1ccc(NC(=O)C2=C(C)C(=O)OC23CCN(C(C)C)CC3)cc1Cl	-2%	-17%
COc1ccc(C)cc1NC(=O)Nc1ccc(Br)cn1	3%	25µM*
Cc1c(NC(=O)c2ccc(OC(C)C)cc2)cccc1-c1nc2ncccc2o1	-2%	-15%
Cn1cc(/C=C(\C#N)C(=O)Nc2ncc(Cc3ccc(Cl)cc3)s2)c2ccccc21	-4%	7.9µM*
O=C(O)c1cc(N(Cc2ccccc2O)Cc2cc(O)ccc2O)ccc1O	-1%	-2%
O=C(Cc1sc(-c2ccccc2)nc1-c1ccccc1)Nc1ccc(Cl)cc1	6%	?
CCCCn1cc2c(c1-c1ccc(Br)cc1)c(=O)n(C)c(=O)n2C	-9%	?
COc1ccccc1NC(=O)CN(c1ccc([N+](=O)[O-])cc1)S(=O)(=O)c1ccccc1	-7%	9%
CN(C)c1ccc(/C=C2\SC(=O)N(CC(O)Cn3c4ccccc4c4ccccc43)C2=O)cc1 (stereo unspecified)	-4%	5µM*
SMILES	Cruzain Triton	Cruzain inh noDet
CC1CN(c2ccc(Cl)cc2)c2nc3c(c(=O)n(CC(=O)O)c(=O)n3C)n2C1 (stereo unspecified)	-3%	4%
O=C(CSc1nc2c([nH]c3ccccc32)c(=O)n1-c1ccccc1)Nc1ccc(Cl)c(Cl)c1	-1%	13µM*
Cc1ccc2nc(-c3ccc(NC(=O)COC(=O)c4cncc(Br)c4)cc3)sc2c1	-2%	6.3µM*
Cc1ccc(CN2CCSc3ccc(C(=O)Nc4ccc(Cl)cc4)cc32)cc1	-5%	7.9µM*
Cc1sc(NC(=O)Cc2ccc3c(c2)OCO3)nc1-c1ccc2c(c1)CCN2C(=O)c1ccc(F)cc1	-4%	6.3µM*
CCN(CC)c1ccc(NC(=O)C2CCN(S(=O)(=O)c3cnc[nH]3)CC2)c(C)c1	-1%	-13%
CCOc1ccc(C(c2c(O)cc(C)n(CCOC)c2=O)N2CCN(c3ccc(F)cc3)CC2)cc1 (stereo unspecified)	1%	11%
CC(C)(C)NC(=O)NC(=O)COC(=O)c1cccc(F)c1	-4%	-7%
C[C@H](OP(=O)(O)O)[C@H](N)C(=O)O	-1%	3%
COc1ccc(-c2cc(C(N)=O)nc(N3CCCCCC3)n2)cc1	-4%	32µM*
O=C(CSc1nnc(-c2c[nH]c3ccccc23)o1)N(Cc1ccccc1)c1ccc(F)cc1	-5%	13µM*
COC(=O)c1ccc(C23CC4(C2)[C@H](CN(Cc2ccc(-c5ccccc5)cc2)[C@@H]4c2ccccc2)C3c2ccc(C(F)(F)F)cc2)cc1 (stereo partly specified)	1%	?
CCC(CC)c1nnc(NC(=O)c2ccc(S(=O)(=O)N3CCc4ccccc4C3)cc2)s1	-4%	?
COc1ccc(/C=C/C(=O)OCC(=O)Nc2cc(C(F)(F)F)ccc2Cl)cc1	-9%	25µM*
Cc1nc(-n2nc(C)c(Cc3ccccc3Cl)c2C)sc1C(=O)N1CCC(C)CC1	-1%	1%
Cc1[nH]n(C(N)=S)c(=O)c1C(c1ccccc1)C(C#N)C#N (stereo unspecified)	1%	20%
COc1ccccc1NC(=O)c1cc2c(=O)oc3ccc(C)cc3c2s1	1%	0%
COc1ccccc1C(=O)Nc1nnc(SCC(=O)Nc2ccc3c(c2)oc2ccccc23)s1	2%	13µM*
O=C(COC(=O)CCCNC(=O)c1ccc(Cl)cc1)Nc1cc(Cl)c(Cl)cc1Cl	-12%	-4%
C=CC#CC[N+]1(CC#Cc2ccccc2)CCOCC1	25µM*	-8%
CCCCNC(=S)N(C)/N=C/c1sc(N2CCCCC2)nc1-c1cccs1	-3%	-28%
O=C(/C=C/c1ccc(Cl)cc1)N1CCC(c2nc3ccccc3o2)CC1	4%	17%
CCOc1ccc(S(=O)(=O)NCCC(=O)OCN2C(=O)c3ccccc3C2=O)cc1	-7%	-8%
CC1Cc2ccccc2N1c1ncnc2c1nnn2Cc1ccccc1 (stereo unspecified)	-24%	?
CC(=O)c1cccc(NC(=O)C(OC(=O)c2ccccc2NS(=O)(=O)c2cccs2)c2ccccc2)c1 (stereo unspecified)	-3%	7.9µM*
SMILES	Cruzain Triton	Cruzain inh noDet
CCOC(=O)c1ccc(N=Cc2nc3ccccc3n2C)cc1	-1%	4%
COc1cccc(-c2nc(-c3ccc(-c4ccccc4)nc3OC)no2)c1	-4%	6%
O=C(Nc1ccccc1N1CCN(c2ccccc2)CC1)C12CC3CC(CC(C3)C1)C2	5%	25µM*
COc1cc(SC#N)ccc1N=Cc1c(C)[nH]n(-c2cccc3ccccc23)c1=O	-5%	25µM*
CC(=O)NC(Cc1c[nH]c2ccccc12)C(=O)NCc1ccc2c(c1)OCO2 (stereo unspecified)	4%	-13%
CN(C)S(=O)(=O)c1cccc(-c2nn(-c3ccccc3)cc2/C=C(\C#N)c2nc3ccccc3[nH]2)c1	-3%	?
C=C(C)CNCCN	4%	-8%
CN(C)c1cccc(C(=O)OC(C(=O)Nc2ccc(Cl)cc2C(F)(F)F)c2ccccc2)c1 (stereo unspecified)	-11%	?
COCCn1c(=O)c(C)nc2cncnc21	0%	20%
Oc1c(C=Nc2cccc3cccnc23)sc2ccccc12	-5%	-3%
Cc1[nH]n(-c2ccccc2)c(=O)c1C(C[N+](=O)[O-])c1ccc(Cl)cc1 (stereo unspecified)	-9%	4%
COc1ccc(N(CC(=O)N/N=C/c2ccc(-c3ccc([N+](=O)[O-])cc3)o2)S(=O)(=O)c2ccc(C)cc2)cc1Cl	4%	6.3µM*
CCCCC[C@H](O)/C=C/C=C/C=C/[C@H](O)C/C=C\CCCC(=O)O	1%	-5%
CC(C)(C)Nc1oc(-c2ccccc2)nc1-c1ccc(C(F)(F)F)cc1	4%	-10%
COc1cccc(OC)c1C(=O)NC1C(=O)N2C1SC(C)(C)C2C(=O)O (stereo unspecified)	-7%	-9%
Cc1cccc(NC(=O)Cn2c(=O)n(Cc3nc(-c4ccccc4)no3)c(=O)c3ccccc32)c1	-4%	17%
CCOc1ccc(CC(=O)Nc2c(C(=O)c3ccc(Cl)cc3)oc3ccccc23)cc1OCC	1%	10%
Cc1ccc(C(=O)NCC(=O)OCC(=O)NC2CCS(=O)(=O)C2)cc1C (stereo unspecified)	16µM*	25µM*
COc1ccc(NC(=O)c2cc(S(=O)(=O)N3CCCC(C)C3)cn2C)c(OC)c1 (stereo unspecified)	-4%	9%
O=C(CCS(=O)(=O)c1cccs1)Nc1ccc(C(=O)Nc2cccc(Cl)c2)cc1	-11%	-25%
